Source: PubChem BioAssay
Several values for one entry are separate records, joined by “and”; a condition that tells them apart may be missing. Equal values may be shown once. For some assays here: Measured potencies and affinities stand elsewhere. More than one record can exist for a structure, and the calls need not agree. Activity calls are given as the source filed them. Unless noted, the rule behind the calls is not given here.

Key:
[1] = antimalarial activity against Dd2 strain (AID 2302;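 active = growth inhibition above 50% at the single 2 µM test dose, taken to imply half-maximal potency below 2 µM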;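 note: 0% = DMSO untreated growth and 100% = chloroquine plus artemisinin killed control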); conditions: P. falciparum Dd2 in RBCs, LDH growth readout, 72 h; at 2 µM; stronger effect = higher value
[2] = human hepatoma cell viability loss – ATP luminescence, cytotoxicity control for P. falciparum antimalarial project, primary screen (AID 2303;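 active = inhibition above 50%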;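 note: 0% = DMSO wells and 100% = digitonin-killed cells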); conditions: HepG2 viability, 24-48 h, at 10 µM, stronger effect = higher value
[3] = target: L-lactate dehydrogenase (Plasmodium falciparum (isolate CDC / Honduras)) (UniProt Q27743); experiment: PfLDH activity inhibition – cell lysate, 3D7 strain, counter-screen for P. falciparum growth inhibition project (AID 2304);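 note: 0% = vehicle and 100% = reference inhibitor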; conditions: P. falciparum 3D7 crude extract, LDH APAD/NBT absorbance; at 2 µM; stronger effect = higher value
L-lactate dehydrogenase (Plasmodium falciparum (isolate CDC / Honduras)), sequence (Q27743 whole entry, looked up): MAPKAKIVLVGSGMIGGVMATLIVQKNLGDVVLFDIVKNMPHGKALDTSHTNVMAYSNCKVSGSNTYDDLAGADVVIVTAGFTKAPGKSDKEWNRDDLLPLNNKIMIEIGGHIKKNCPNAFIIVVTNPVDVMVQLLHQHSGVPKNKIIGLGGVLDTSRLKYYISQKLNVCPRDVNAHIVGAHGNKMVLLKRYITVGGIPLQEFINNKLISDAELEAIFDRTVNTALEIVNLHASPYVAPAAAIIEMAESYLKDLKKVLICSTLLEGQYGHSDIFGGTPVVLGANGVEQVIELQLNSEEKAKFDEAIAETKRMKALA

[4] = inhibition of 3D7 malaria parasite growth – strain 3D7 (AID 2306);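 note: 0% = DMSO wells and 100% = chloroquine plus artemisinin control wells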; conditions: P. falciparum 3D7 erythrocytic growth, LDH absorbance, 72 h; at 2 µM; stronger effect = higher value
[5] = target: Calcium-dependent protein kinase 1 (Plasmodium falciparum (isolate 3D7)) (UniProt P62344); experiment: PfCDPK1 kinase inhibitors, biochemical, TCAMS library (AID 1159585; cut-off not given, nearly all actives have IC50 up to about 0.98 µM;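 note: inhibitors leave more ATP so luminescence rises with inhibition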); conditions: recombinant PfCDPK1, Kinase-Glo ATP depletion luminescence
Calcium-dependent protein kinase 1 (Plasmodium falciparum (isolate 3D7)), sequence (P62344 whole entry, looked up): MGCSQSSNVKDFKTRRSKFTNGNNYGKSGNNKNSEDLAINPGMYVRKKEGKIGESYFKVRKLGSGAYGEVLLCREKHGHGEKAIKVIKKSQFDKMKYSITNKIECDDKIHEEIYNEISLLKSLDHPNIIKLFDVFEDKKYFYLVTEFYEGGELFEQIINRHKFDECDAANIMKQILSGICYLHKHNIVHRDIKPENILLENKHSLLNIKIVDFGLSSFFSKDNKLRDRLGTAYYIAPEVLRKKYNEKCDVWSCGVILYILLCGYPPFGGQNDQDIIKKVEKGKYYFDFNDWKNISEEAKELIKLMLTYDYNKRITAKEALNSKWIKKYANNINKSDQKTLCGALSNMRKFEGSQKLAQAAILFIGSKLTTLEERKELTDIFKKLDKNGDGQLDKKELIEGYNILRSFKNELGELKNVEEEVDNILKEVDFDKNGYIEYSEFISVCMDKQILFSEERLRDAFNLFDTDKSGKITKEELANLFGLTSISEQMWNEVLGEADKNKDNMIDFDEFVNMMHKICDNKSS

[6] = target: Plasmodium falciparum protein kinase 6 (PK6, PF3D7_1337100) (UniProt Q8IDW1); experiment: PfPK6 kinase inhibitors, biochemical, TCAMS library (AID 1159586); conditions: recombinant PfPK6, Kinase-Glo ATP depletion luminescence
Plasmodium falciparum protein kinase 6 (PK6, PF3D7_1337100), sequence (Q8IDW1 1-305): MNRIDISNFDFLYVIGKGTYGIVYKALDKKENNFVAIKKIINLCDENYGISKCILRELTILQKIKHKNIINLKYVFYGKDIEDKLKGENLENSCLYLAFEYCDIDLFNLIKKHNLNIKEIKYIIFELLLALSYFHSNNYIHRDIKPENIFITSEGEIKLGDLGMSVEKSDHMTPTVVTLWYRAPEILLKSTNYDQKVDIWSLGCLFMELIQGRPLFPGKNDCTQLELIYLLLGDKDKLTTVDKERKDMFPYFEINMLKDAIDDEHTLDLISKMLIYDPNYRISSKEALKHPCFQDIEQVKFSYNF

[7] = target: Protein kinase 7 (PK7), Plasmodium falciparum 3D7 (PF3D7_0213400) (UniProt Q7YTF7); experiment: inhibition of Plasmodium PK7 catalytic activity – biochemical, TCAMS antimalarial set, Kinase-Glo luminescence (AID 1159587); conditions: recombinant PfPK7, Kinase-Glo ATP depletion luminescence
Protein kinase 7 (PK7), Plasmodium falciparum 3D7 (PF3D7_0213400), sequence (Q7YTF7 1-343): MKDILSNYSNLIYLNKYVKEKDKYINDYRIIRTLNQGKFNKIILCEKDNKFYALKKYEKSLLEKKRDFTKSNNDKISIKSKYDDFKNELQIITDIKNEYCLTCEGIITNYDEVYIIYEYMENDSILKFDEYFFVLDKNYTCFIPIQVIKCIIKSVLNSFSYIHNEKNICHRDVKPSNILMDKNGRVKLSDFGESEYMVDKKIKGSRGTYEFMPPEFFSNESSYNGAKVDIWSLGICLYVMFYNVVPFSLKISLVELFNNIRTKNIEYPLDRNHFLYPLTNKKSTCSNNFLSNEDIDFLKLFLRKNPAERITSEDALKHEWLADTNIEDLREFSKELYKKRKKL

[8] = target: Calcium-dependent protein kinase 4 (Plasmodium falciparum (isolate 3D7)) (UniProt Q8IBS5); experiment: PfCDPK4 kinase inhibitors, biochemical, TCAMS library (AID 1159588; cut-off not given, nearly all actives have IC50 up to about 0.91 µM); conditions: recombinant PfCDPK4, Kinase-Glo ATP depletion luminescence
Calcium-dependent protein kinase 4 (Plasmodium falciparum (isolate 3D7)), sequence (Q8IBS5 whole entry, looked up): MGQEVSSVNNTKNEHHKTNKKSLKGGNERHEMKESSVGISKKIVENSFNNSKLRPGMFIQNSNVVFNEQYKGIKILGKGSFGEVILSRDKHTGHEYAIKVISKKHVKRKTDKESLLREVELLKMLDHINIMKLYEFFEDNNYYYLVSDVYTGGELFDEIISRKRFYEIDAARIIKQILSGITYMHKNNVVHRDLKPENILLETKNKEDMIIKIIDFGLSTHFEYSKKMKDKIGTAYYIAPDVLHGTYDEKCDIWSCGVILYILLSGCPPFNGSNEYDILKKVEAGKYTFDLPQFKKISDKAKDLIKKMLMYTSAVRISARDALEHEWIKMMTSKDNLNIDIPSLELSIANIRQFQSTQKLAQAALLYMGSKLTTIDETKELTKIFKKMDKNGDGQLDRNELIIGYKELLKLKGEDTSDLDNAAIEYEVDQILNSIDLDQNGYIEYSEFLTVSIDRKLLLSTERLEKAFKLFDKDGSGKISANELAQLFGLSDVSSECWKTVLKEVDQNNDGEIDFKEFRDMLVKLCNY

O=C(/C=C/c1ccc(Cl)cc1Cl)NC1CCC(CN2CCC(c3c[nH]c4ccccc34)CC2)CC1 (stereo unspecified)
active: growth inhibition [1] 79% | growth inhibition [4] 101%
inactive: inhibition [2] 37% | inhibition [3] 7% | outcome [5] | outcome [6] | outcome [7] | outcome [8]

Oc1ccc(Cl)cc1CN1CCC(CCOC(c2ccccc2)c2ccccc2)CC1
inactive: inhibition [2] 14% | inhibition [3] 4% | outcome [5] | outcome [6] | outcome [7] | outcome [8]
active: growth inhibition [1] 99% | growth inhibition [4] 98%

Cn1nc(-c2ccc(S(=O)(=O)NC3CCC(CN4CCC(c5c[nH]c6ccccc56)CC4)CC3)s2)cc1C(F)(F)F (stereo unspecified)
active: growth inhibition [4] 98% and 96%
inactive: growth inhibition [1] 29% and 24% | inhibition [2] 35% and 38% | inhibition [3] -2% and 9% | outcome [5] | outcome [6] | outcome [7] | outcome [8]

CCCCCCCCNCC(O)c1ccc(Cl)c(Cl)c1 (stereo unspecified)
active: growth inhibition [1] 87% | growth inhibition [4] 99%
inactive: inhibition [2] -4% | inhibition [3] -3% | outcome [5] | outcome [6] | outcome [7] | outcome [8]

C/C=C1\CN2CC[C@H]1C[C@H]2[C@H](O)c1ccnc2ccc(OC)cc12
active: growth inhibition [4] 102% and 99%
45% (inactive) and 61% (active): growth inhibition [1]
inactive: inhibition [2] -12% and -9% | inhibition [3] 4% and -10% | outcome [5] | outcome [6] | outcome [7] | outcome [8]

CCCCCc1cc(O)c2c3c(c(=O)oc2c1)CN(C)CC3
inactive: inhibition [2] 4% | inhibition [3] 4% | outcome [5] | outcome [6] | outcome [7] | outcome [8]
active: growth inhibition [1] 99% | growth inhibition [4] 101%

CCCCCc1cc(O)c2c(c1)OC(C)(C)CC2C1=CCN(Cc2ccccc2)CC1 (stereo unspecified)
inactive: inhibition [2] 15% | inhibition [3] -5% | outcome [5] | outcome [6] | outcome [7] | outcome [8]
active: growth inhibition [1] 79% | growth inhibition [4] 99%

COc1ccc(CCNCc2ccc3nc(N)cc(C)c3c2)cc1
inactive: inhibition [2] 23% | inhibition [3] -5% | outcome [5] | outcome [6] | outcome [7] | outcome [8]
active: growth inhibition [1] 86% | growth inhibition [4] 100%

O=C(NC1CCC(CN2CCC(c3c[nH]c4ccccc34)CC2)CC1)c1ccc(-c2ccccc2[N+](=O)[O-])o1 (stereo unspecified)
active: growth inhibition [4] 100%
inactive: growth inhibition [1] 34% | inhibition [2] 24% | inhibition [3] -2% | outcome [5] | outcome [6] | outcome [7] | outcome [8]

Cc1nc(-c2ccc(-c3ccc(C(=O)Nc4ccc5c(c4)C4(CCNCC4)CO5)cc3)c(C)c2)no1
active: growth inhibition [4] 90%
inactive: growth inhibition [1] 15% | inhibition [2] 37% | inhibition [3] -3% | outcome [5] | outcome [6] | outcome [7] | outcome [8]

Cc1c(C(=O)N[C@@H](C)c2ccccc2)c2cc(O)c(Br)cc2n1C1CCCCC1
inactive: inhibition [2] 4% | inhibition [3] -6% | outcome [5] | outcome [6] | outcome [7] | outcome [8]
active: growth inhibition [1] 95% | growth inhibition [4] 98%

O=C(/C=C/c1ccccc1Cl)NC1CCC(CN2CCC(c3c[nH]c4ccccc34)CC2)CC1 (stereo unspecified)
35% (inactive) and 51% (active): growth inhibition [1]
active: growth inhibition [4] 99% and 100%
inactive: inhibition [2] 33% and 41% | inhibition [3] -2% and 3% | outcome [5] | outcome [6] | outcome [7] | outcome [8]

O=C(C=C1c2ccccc2-c2ccccc21)NC1CCC(CN2CCC(c3c[nH]c4ccccc34)CC2)CC1 (stereo unspecified)
inactive: inhibition [3] 4% and 1% | outcome [5] | outcome [6] | outcome [7] | outcome [8]
21% (inactive) and 54% (active): inhibition [2]
active: growth inhibition [1] 64% and 67% | growth inhibition [4] 102% and 99%

O=C(C=Cc1ccc(F)c(Br)c1)N1CCC(CN2CCC(c3c[nH]c4ccccc34)CC2)CC1
active: growth inhibition [4] 100%
inactive: growth inhibition [1] 9% | inhibition [2] 39% | inhibition [3] -3% | outcome [5] | outcome [6] | outcome [7] | outcome [8]

Cc1cc(N)nc2cc(CNCCc3ccccc3Br)ccc12
active: growth inhibition [1] 93% | growth inhibition [4] 101%
inactive: inhibition [2] 47% | inhibition [3] 0% | outcome [5] | outcome [6] | outcome [7] | outcome [8]

CC[C@H]1CN2CC[C@@H]1C[C@H]2[C@H](O)c1cc(-c2cccnc2)nc2ccc(OC)cc12
active: growth inhibition [1] 99% | growth inhibition [4] 99%
inactive: inhibition [2] 20% | inhibition [3] 3% | outcome [5] | outcome [6] | outcome [7] | outcome [8]

CC(=O)Nc1ccc(CN2CCC(N(C)c3ccc(NC(=O)c4cccc(C)c4)cc3)CC2)cc1
inactive: inhibition [2] -7% | inhibition [3] -4% | outcome [5] | outcome [6] | outcome [7] | outcome [8]
active: growth inhibition [1] 50% | growth inhibition [4] 91%

CC(Cc1ccc(OCCCCOc2ccccc2)cc1)NCCCN1CCOCC1 (stereo unspecified)
active: growth inhibition [1] 78% | inhibition [2] 98% | growth inhibition [4] 98%
inactive: inhibition [3] -2% | outcome [5] | outcome [6] | outcome [7] | outcome [8]

O=C(/C=C/c1ccsc1)NC1CCC(CN2CCC(c3c[nH]c4ccccc34)CC2)CC1 (stereo unspecified)
inactive: growth inhibition [1] 20% | inhibition [2] 29% | inhibition [3] -1% | outcome [5] | outcome [6] | outcome [7] | outcome [8]
active: growth inhibition [4] 82%

CC[C@H]1CN2CC[C@H]1C[C@H]2[C@H](O)c1cc(-c2cccc(Cl)c2)nc2ccc(OC)cc12
active: growth inhibition [1] 99% | growth inhibition [4] 98%
inactive: inhibition [2] 16% | inhibition [3] 6% | outcome [5] | outcome [6] | outcome [7] | outcome [8]

O=C(/C=C/c1ccc(O)cc1)NC1CCC(CN2CCC(c3c[nH]c4ccccc34)CC2)CC1 (stereo unspecified)
inactive: inhibition [2] 21% | inhibition [3] -7% | outcome [5] | outcome [6] | outcome [7] | outcome [8]
active: growth inhibition [1] 51% | growth inhibition [4] 99%

O=C(/C=C/c1ccccc1O)NC1CCC(CN2CCC(c3c[nH]c4ccccc34)CC2)CC1 (stereo unspecified)
active: growth inhibition [4] 101% and 103%
inactive: inhibition [2] 11% and 22% | inhibition [3] -1% and 5% | outcome [5] | outcome [6] | outcome [7] | outcome [8]
73% (active) and 45% (inactive): growth inhibition [1]

CCCCCCCc1cc(O)c2c3c(c(=O)oc2c1)CN(C)CC3
active: growth inhibition [1] 100% | growth inhibition [4] 97%
inactive: inhibition [2] -5% | inhibition [3] 3% | outcome [5] | outcome [6] | outcome [7] | outcome [8]

Oc1cccc(C2CCCN(Cc3cccc4cc[nH]c34)C2)c1 (stereo unspecified)
active: growth inhibition [1] 82% | growth inhibition [4] 101%
inactive: inhibition [2] 16% | inhibition [3] -2% | outcome [5] | outcome [6] | outcome [7] | outcome [8]

C[C@H](Cc1ccc(OCCCCCCOc2ccccc2)cc1)NC[C@@H](O)c1cc(Br)no1
active: growth inhibition [1] 70% | growth inhibition [4] 94%
inactive: inhibition [2] 21% | inhibition [3] 5% | outcome [5] | outcome [6] | outcome [7] | outcome [8]

COC(=O)c1ccc(CC(C)NCC(O)c2ccc(F)c(Cl)c2)cc1 (stereo unspecified)
active: growth inhibition [1] 78% | growth inhibition [4] 98%
inactive: inhibition [2] -4% | inhibition [3] -7% | outcome [5] | outcome [6] | outcome [7] | outcome [8]

CN(c1cc(NC(=O)c2ccc(F)cc2)ccn1)C1CCN(Cc2cccc(O)c2)CC1
active: growth inhibition [1] 82% | growth inhibition [4] 100%
inactive: inhibition [2] 3% | inhibition [3] 2% | outcome [5] | outcome [6] | outcome [7] | outcome [8]

CC[C@H]1CN2CC[C@H]1C[C@H]2C(O)c1cc(OC)nc2ccccc12 (stereo partly specified)
inactive: inhibition [2] -2% | inhibition [3] -1% | outcome [5] | outcome [6] | outcome [7] | outcome [8]
active: growth inhibition [1] 98% | growth inhibition [4] 100%

CC[C@H]1CN2CC[C@@H]1C[C@H]2[C@H](O)c1ccnc2ccc(Cl)cc12
active: growth inhibition [1] 98% | growth inhibition [4] 100%
inactive: inhibition [2] -3% | inhibition [3] 2% | outcome [5] | outcome [6] | outcome [7] | outcome [8]

C=C[C@H]1CN2CC[C@H]1C[C@H]2[C@H](OS(=O)(=O)O)c1ccnc2ccccc12
active: growth inhibition [4] 99%
inactive: growth inhibition [1] 15% | inhibition [2] 8% | inhibition [3] 5% | outcome [5] | outcome [6] | outcome [7] | outcome [8]

O=C(C=Cc1ccc(F)c(Br)c1)NC1CCC(CN2CCC(c3c[nH]c4ccccc34)CC2)CC1 (stereo unspecified)
inactive: inhibition [2] 39% and 28% | inhibition [3] 2% and 5% | outcome [5] | outcome [6] | outcome [7] | outcome [8]
active: growth inhibition [1] 67% and 50% | growth inhibition [4] 103% and 102%

COC(=O)c1sccc1NC(=S)NC1CCC(CN2CCC(c3c[nH]c4ccccc34)CC2)CC1 (stereo unspecified)
active: growth inhibition [4] 97% and 100%
inactive: inhibition [2] 25% and 34% | inhibition [3] 0% and -1% | outcome [5] | outcome [6] | outcome [7] | outcome [8]
54% (active) and 49% (inactive): growth inhibition [1]

C/C=C1\CN2CC[C@H]1C[C@H]2[C@H](O)c1ccnc2ccc(O)cc12
active: growth inhibition [4] 98%
inactive: growth inhibition [1] -1% | inhibition [2] -15% | inhibition [3] -3% | outcome [5] | outcome [6] | outcome [7] | outcome [8]

O=C(/C=C/c1c(Cl)cccc1Cl)NC1CCC(CN2[C@@H]3CC[C@H]2CC(c2c[nH]c4ccccc24)C3)CC1 (stereo partly specified)
active: growth inhibition [4] 95%
inactive: growth inhibition [1] 18% | inhibition [2] 40% | inhibition [3] -1% | outcome [5] | outcome [6] | outcome [7] | outcome [8]

CCCCc1ccc2[nH]cc(C3=CCN(C)CC3)c2c1Br
active: growth inhibition [1] 94% | growth inhibition [4] 94%
inactive: inhibition [2] 37% | inhibition [3] -5% | outcome [5] | outcome [6] | outcome [7] | outcome [8]

COCC(=O)N(Cc1cccc(-c2ccc(CNCCc3ccccc3)cc2)c1)C1CCN(Cc2ccccc2)CC1
inactive: growth inhibition [1] 45% | inhibition [2] 44% | inhibition [3] 4% | outcome [5] | outcome [6] | outcome [7] | outcome [8]
active: growth inhibition [4] 93%

CC[C@H]1CN2CCc3cc(OC)c(OC)cc3[C@@H]2C[C@@H]1C[C@H]1NCCc2c1cc(OC)c(O)c2Cl
inactive: inhibition [3] 2% | outcome [5] | outcome [6] | outcome [7] | outcome [8]
active: growth inhibition [1] 101% | inhibition [2] 51% | growth inhibition [4] 100%
